Data published in the supplement of paper PMC12067926.
Unmarked numbers belong to inactive results.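 The calls were made as follows: active = growth AUC significantly below the DMSO wells by Dunnett test; inactive = the rest.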

Key:
Assay in all cases: relative growth (AUC of 72 h growth curve relative to DMSO control, dAUC) (ratio); higher = more growth (less inhibition), active = hit call of the paper
Conditions in all cases: 20 µM
[1] = test system: Aeromonas 1 (Aeromonas sp. AE235)
How it was run: (§1)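 Each chemical was tested at 20 µM (1% DMSO) in 96-well plates seeded with a 1:100 dilution of cultures grown to carrying capacity in Luria–Bertani medium. These were isolates from Icelandic stream sediments and Silwood Park soil, as well as whole sediment communities. A plate reader took A600 readings hourly over 72 h, and three biological replicates were averaged. Relative growth (dAUC) is the spline-integrated area under the growth curve relative to the mean of the DMSO controls.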

[2] = test system: Aeromonas 2 (Aeromonas sobria)
How it was run: as §1

[3] = test system: Aeromonas 3 (Aeromonas popoffii)
How it was run: as §1

[4] = test system: Argrobacterium 1 (Agrobacterium sp.)
How it was run: as §1

[5] = test system: Arthrobacter 1 (Arthrobacter humicola)
How it was run: as §1

[6] = test system: Arthrobacter 2 (Arthrobacter humicola)
How it was run: as §1

[7] = test system: Arthrobacter 3 (Arthrobacter sp.)
How it was run: as §1

Community 10 = test system: Community 10
How it was run: as §1

Community 4 = test system: Community 4
How it was run: as §1

Community 6 = test system: Community 6
How it was run: as §1

Row | SMILES | relative growth [1] | relative growth [2] | relative growth [3] | relative growth [4] | relative growth [5] | relative growth [6] | relative growth [7] | relative growth (Community 10) | relative growth (Community 4) | relative growth (Community 6)
1 | CC1(C)C(C=C(Cl)Cl)C1C(=O)OCc1cccc(Oc2ccccc2)c1 (stereo not drawn) | 1.03 | 0.961 | 0.99 | 1.04 | 1.12 | 0.851 | 0.987 | 0.824 | 0.922 | 0.94
2 | COCC(=O)N(c1c(C)cccc1C)C(C)C(=O)OC (stereo not drawn) | 1.03 | 1.04 | 1.04 | 1.01 | 0.944 | 0.862 | 0.994 | 1.06 | 1.05 | 1.03
3 | CCC(C)(C)C(=O)OC1=C(c2ccc(Cl)cc2Cl)C(=O)OC12CCCCC2 | 0.99 | 0.957 | 1 | 1.01 | 0.721 | 0.892 | 0.892 | 0.839 | 1.03 | 1.08
4 | O=C(NC(=O)c1c(F)cccc1F)Nc1ccc(Cl)cc1 | 1.01 | 1.01 | 0.986 | 1.04 | 0.955 | 0.985 | 1.09 | 0.795 | 0.924 | 0.996
5 | CCc1cc(C)cc(CC)c1-c1c(OC(=O)C(C)(C)C)n2n(c1=O)CCOCC2 | 0.987 | 0.978 | 1.02 | 0.957 | 1.01 | 0.873 | 0.917 | 0.925 | 0.852 | 0.906
6 | CCc1nn(C)c(C(=O)NCc2ccc(Oc3ccc(C)cc3)cc2)c1Cl | 1.03 | 1.06 | 1.05 | 1.02 | 1.04 | 0.892 | 1.02 | 0.804 | 0.865 | 0.897
7 | CC(Oc1ccc(Oc2nc3ccc(Cl)cc3o2)cc1)C(=O)O (stereo not drawn) | 1.02 | 1.01 | 1.04 | 1.01 | 1.08 | 0.93 | 1.01 | 1.15 | 0.991 | 1.07
8 | CN/C(=N/CC1CCOC1)N[N+](=O)[O-] (stereo not drawn) | 1 | 1.02 | 1.05 | 1.02 | 1.01 | 1.03 | 0.998 | 0.953 | 1.09 | 1
9 | CC(C)N1C(=O)c2ccccc2NS1(=O)=O | 0.965 | 0.994 | 0.991 | 0.998 | 1.03 | 1.05 | 1.13 | 0.86 | 0.932 | 0.962
10 | N#Cc1nn(-c2c(Cl)cc(C(F)(F)F)cc2Cl)c(N)c1[S+]([O-])C(F)(F)F (stereo not drawn) | 0.981 | 0.935 | 1 | 1.01 | 0.911 | 0.914 | 0.853 | 1.05 | 1.07 | 1.06
11 | Oc1ccc(Cl)cc1Cc1cc(Cl)ccc1O | 0.522 (active) | 0.00195 (active) | 0.275 (active) | 0.959 | 0.00578 (active) | 0.00499 (active) | 0.011 (active) | 0.642 | 0.664 | 0.496 (active)
12 | CCN(CC)c1nc(C)cc(OP(=S)(OC)OC)n1 | 1 | 0.982 | 1.02 | 1.04 | 0.998 | 0.924 | 0.956 | 0.843 | 1.01 | 0.982
13 | CCCCCCCCCCCCNC(=N)N | 0.94 | 0.928 | 0.97 | 0.233 (active) | 0.0065 (active) | 0.00389 (active) | 0.0063 (active) | 0.505 (active) | 0.501 (active) | 0.407 (active)
14 | CCCC1COC(Cn2cncn2)(c2ccc(Cl)cc2Cl)O1 (stereo not drawn) | 0.966 | 0.949 | 0.971 | 0.999 | 0.991 | 0.797 | 0.751 | 0.868 | 0.89 | 0.917
15 | O=C1c2ccccc2C(=O)N1SC(Cl)(Cl)Cl | 1.04 | 0.951 | 0.992 | 1.04 | 1.04 | 0.994 | 1.1 | 0.818 | 0.962 | 0.721
16 | CCCN(CCOc1c(Cl)cc(Cl)cc1Cl)C(=O)n1ccnc1 | 1.02 | 0.971 | 1 | 1.01 | 0.702 | 0.209 (active) | 0.352 (active) | 0.868 | 0.934 | 0.982
17 | CCOC(=O)OC1=C(c2cc(C)ccc2C)C(=O)N[C@]12CC[C@@H](OC)CC2 | 0.965 | 0.981 | 1.01 | 1.03 | 1.17 | 1.03 | 0.986 | 0.945 | 1.14 | 1.02
18 | CC1(C)[C@H](/C=C(\Cl)C(F)(F)F)[C@@H]1C(=O)OC(C#N)c1cccc(Oc2ccccc2)c1 (stereo partly drawn) | 0.951 | 0.993 | 1.04 | 1.07 | 1.28 | 0.838 | 0.955 | 0.816 | 0.998 | 1.03
19 | CC1(C)[C@H](C(=O)O[C@H](C#N)c2cccc(Oc3ccccc3)c2)[C@@H]1C=C(Br)Br | 1.05 | 1.04 | 1.09 | 1.09 | 1.16 | 0.949 | 0.946 | 0.964 | 1.01 | 1.06
20 | COc1cccc(C(=O)NN(C(=O)c2cc(C)cc(C)c2)C(C)(C)C)c1C | 0.951 | 0.969 | 0.979 | 0.982 | 0.98 | 0.884 | 1.02 | 0.786 | 0.822 | 0.89
21 | CCOC(=O)CC(SP(=S)(OC)OC)C(=O)OCC (stereo not drawn) | 1.06 | 0.992 | 1.02 | 1.01 | 1.22 | 1.05 | 0.98 | 0.992 | 1.15 | 1.09
22 | COC(=O)NC(=S)Nc1ccccc1NC(=S)NC(=O)OC | 0.978 | 0.978 | 0.998 | 1.02 | 0.923 | 0.973 | 1.07 | 0.99 | 0.943 | 0.97
23 | CCNc1nc(Cl)nc(NC(C)C)n1 | 0.965 | 0.972 | 0.992 | 1.01 | 0.902 | 1.03 | 0.968 | 1.04 | 1.05 | 1.01
24 | N#CCNC(=O)c1cnccc1C(F)(F)F | 1.01 | 0.97 | 1.03 | 0.992 | 0.965 | 0.882 | 0.96 | 0.928 | 0.954 | 0.919
25 | CSc1nc(NC(C)C)nc(NC(C)C)n1 | 0.966 | 0.971 | 0.983 | 1.03 | 1.03 | 0.956 | 1.07 |  | 0.933 | 0.922
26 | Oc1ccccc1-c1ccccc1 | 1.01 | 0.967 | 1.01 | 0.914 | 0.929 | 0.866 | 0.964 | 0.954 | 0.851 | 0.973
27 | CCCCc1c(C)nc(NCC)nc1OS(=O)(=O)N(C)C | 0.942 | 0.942 | 1.04 | 1.03 | 0.911 | 0.863 | 0.926 | 0.816 | 0.948 | 0.944
28 | CCC(CC)Nc1c([N+](=O)[O-])cc(C)c(C)c1[N+](=O)[O-] | 0.951 | 0.973 | 0.997 | 0.993 | 0.901 | 0.884 | 1.02 |  | 0.88 | 0.917
29 | N#Cc1c(Cl)c(Cl)c(Cl)c(C#N)c1Cl | 1.04 | 0.898 | 1.01 | 0.958 | 0.567 (active) | 0.136 (active) | 0.599 (active) | 0.896 | 1.08 | 0.965
